The campaign covered roughly 2,100 compounds. About 770 (37%) were called active.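 Rule for the calls: active = by-eye trace score of 1 for enhancers or -1 for inhibitors, so actives lie on both sides (some results past the limit were not filed as active); inactive = score 0, or 3 fluorescent, or 4 baseline rise.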 This is one part of the list.
Biological target: G protein-activated inward rectifier potassium channel 2 (Homo sapiens) + G protein-activated inward rectifier potassium channel 1 (Homo sapiens) (UniProt P48051+P48549)
Assay: GIRK1/2 thallium flux modulators, retest, confirmation, cell-based, HEK293 rmGlu8/hGIRK1/2, FluoZin-2 (AID 623911)
Conditions: HEK293 rmGlu8/hGIRK1/2, thallium flux FluoZin-2; actives lie on both sides; glutamate co-added at its EC20 level

Chain of G protein-activated inward rectifier potassium channel 2 (Homo sapiens) + G protein-activated inward rectifier potassium channel 1 (Homo sapiens) (P48051 whole entry, looked up): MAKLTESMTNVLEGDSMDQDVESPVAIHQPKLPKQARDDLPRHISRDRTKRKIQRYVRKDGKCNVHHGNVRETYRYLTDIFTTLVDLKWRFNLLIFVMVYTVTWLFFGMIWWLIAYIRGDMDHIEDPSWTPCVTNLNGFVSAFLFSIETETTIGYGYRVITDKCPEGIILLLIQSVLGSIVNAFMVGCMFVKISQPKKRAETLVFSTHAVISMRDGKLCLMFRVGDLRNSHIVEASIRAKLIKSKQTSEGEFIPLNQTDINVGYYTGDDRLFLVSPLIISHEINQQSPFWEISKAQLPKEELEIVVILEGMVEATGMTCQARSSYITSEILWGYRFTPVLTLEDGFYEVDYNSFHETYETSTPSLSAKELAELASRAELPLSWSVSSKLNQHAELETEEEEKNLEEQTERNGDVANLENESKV
Chain of G protein-activated inward rectifier potassium channel 2 (Homo sapiens) + G protein-activated inward rectifier potassium channel 1 (Homo sapiens) (P48549 whole entry, looked up): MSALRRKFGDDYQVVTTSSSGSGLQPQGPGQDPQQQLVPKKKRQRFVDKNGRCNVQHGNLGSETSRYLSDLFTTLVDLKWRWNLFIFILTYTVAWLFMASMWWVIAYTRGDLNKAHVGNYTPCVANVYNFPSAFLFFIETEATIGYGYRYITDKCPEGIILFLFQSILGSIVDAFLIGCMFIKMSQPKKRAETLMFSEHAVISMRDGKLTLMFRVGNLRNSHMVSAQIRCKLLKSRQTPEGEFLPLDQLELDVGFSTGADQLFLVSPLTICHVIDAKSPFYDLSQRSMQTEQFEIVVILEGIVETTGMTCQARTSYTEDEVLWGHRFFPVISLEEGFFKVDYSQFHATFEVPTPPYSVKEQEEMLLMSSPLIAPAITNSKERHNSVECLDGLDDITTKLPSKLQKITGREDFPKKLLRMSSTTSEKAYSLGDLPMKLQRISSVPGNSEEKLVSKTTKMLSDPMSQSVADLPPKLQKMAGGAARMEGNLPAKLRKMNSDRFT

Manual score, inactive:
O=C1C(Cl)=C(N2CCOCC2)C(=O)N1c1cccc(Cl)c1 0
Cc1cc2[nH]c(=O)c3ccccc3n2n1 0
CN(C)CCNc1ncnc2c1cnn2-c1ccc(Cl)cc1 0
Cc1ccccc1NC(=O)C(=O)NC(C)CCc1ccccc1 (centres undefined) 0
CC(C)CC(=O)Nc1cccc2c1C(=O)N(c1ccccc1)C2=O -0.5
CCn1c(-c2ccc(-c3ccccc3)cc2)c[nH]c1=S 0
Cc1ccc(NC(=S)N=Nc2c(O)n(C)c3ccc(S(=O)(=O)N4CCOCC4)cc23)cc1 0
COc1cc(/C=C(/C#N)c2ccc(F)cc2)ccc1OCc1ccc(C(=O)O)o1 0
COc1ccc2nc3oc(C(=O)Nc4ccc(OC)c(OC)c4)cc3cc2c1 0
CCN(CC)c1ccc2c(c1)OC(N)=C(C#N)C2c1cccnc1 (centres undefined) 3
CC1CCN(c2c([N+](=O)[O-])c(=O)oc3ccccc23)CC1 0
Fc1cccc(-n2c(-c3ccco3)nc3nc4ccccc4nc32)c1 0
NC(=O)COc1ccc(C2c3c(oc4ccccc4c3=O)C(=O)N2CC2CCCO2)cc1 (centres undefined) 0
CC(C)COc1ccc(Cc2cnc(N)nc2N)cc1 0
CCCCn1c(SCC(=O)NCc2ccco2)nc2ccccc2c1=O 0.5
CCOC(=O)C(CCCCOc1cccc(CC)c1)C(=O)OCC 0
O=C(NC(=S)Nc1ccc2oc(-c3cccnc3)nc2c1)c1cccc(Cl)c1 0
O=C1CC(C(F)(F)C(F)(F)C(F)(F)F)=Nc2ccccc2N1 0
O=C(CSc1ccccc1)N(c1ccc(Br)cc1)c1nccs1 0
CCSc1ccccc1C(=O)Nc1cccnc1 0

Manual score, active:
COc1cc(OC)cc(C(=O)NC(=S)N2CCN(c3ccc(C(F)(F)F)cc3[N+](=O)[O-])CC2)c1 1
O=C(Nc1nc(=O)c2ccccc2s1)c1ccccc1 1
CCCCCCCCCn1c2c(c(=N)c3c1CCC3)CCC2 -1
Cc1cccc(C(=O)N2CCC(Cc3ccccc3)CC2)c1[N+](=O)[O-] -1
CCOc1ccc(NC(=O)NC23CC4CC(CC(C4)C2)C3)cc1 1
N=c1n(CCN2CCCCC2)c2ccccc2n1CC(O)COc1ccccc1 (centres undefined) -1
CC(C)CN1C(=O)/C(=C/c2cccs2)NC1=S 1
CCOc1cc(C)nc(N2CCN(C3CCCCC3)CC2)n1 -1
CC(C)NC(=S)NC(=O)c1ccc(Cl)cc1Cl 1

— PubChem BioAssay AID623911 (Vanderbilt High Throughput Screening Facility, 2012)
